{
  "source": "ChEMBL document CHEMBL2218924",
  "about": "“A broad activity screen in support of a chemogenomic map for kinase signalling research and drug discovery” (Biochem J, 2013)",
  "key": {"[1]": {"target": "Casein kinase II subunit alpha' (Homo sapiens) (UniProt P19784)", "sequence (P19784 whole entry, looked up)": "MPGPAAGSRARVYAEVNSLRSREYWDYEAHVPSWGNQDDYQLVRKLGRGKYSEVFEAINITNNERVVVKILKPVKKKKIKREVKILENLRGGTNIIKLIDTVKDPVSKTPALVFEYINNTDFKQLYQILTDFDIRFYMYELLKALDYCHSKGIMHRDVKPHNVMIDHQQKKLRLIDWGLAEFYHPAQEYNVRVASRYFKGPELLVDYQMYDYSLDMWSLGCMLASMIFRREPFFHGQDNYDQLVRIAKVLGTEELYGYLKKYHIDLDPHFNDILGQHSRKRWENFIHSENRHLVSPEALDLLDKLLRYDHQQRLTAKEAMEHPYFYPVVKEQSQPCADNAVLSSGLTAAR", "conditions": "at 1 µM"}, "[2]": {"target": "Casein kinase II subunit alpha' (Homo sapiens) (UniProt P19784)", "conditions": "at 10 µM"}, "[3]": {"target": "Dual specificity protein kinase CLK2 (Homo sapiens) (UniProt P49760)", "sequence (P49760 whole entry, looked up)": "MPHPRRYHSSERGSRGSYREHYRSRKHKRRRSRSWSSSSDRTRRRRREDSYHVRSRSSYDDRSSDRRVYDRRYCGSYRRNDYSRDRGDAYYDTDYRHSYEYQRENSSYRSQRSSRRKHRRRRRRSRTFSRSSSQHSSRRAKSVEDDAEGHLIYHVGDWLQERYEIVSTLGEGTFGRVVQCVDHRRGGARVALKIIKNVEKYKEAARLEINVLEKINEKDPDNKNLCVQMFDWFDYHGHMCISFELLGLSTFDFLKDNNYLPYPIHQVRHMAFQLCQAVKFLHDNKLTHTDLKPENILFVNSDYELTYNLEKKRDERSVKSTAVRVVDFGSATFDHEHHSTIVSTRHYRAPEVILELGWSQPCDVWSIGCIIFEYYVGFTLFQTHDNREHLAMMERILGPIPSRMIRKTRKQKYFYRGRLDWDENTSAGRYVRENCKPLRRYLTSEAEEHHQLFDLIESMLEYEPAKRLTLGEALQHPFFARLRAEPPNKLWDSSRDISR", "conditions": "at 10 µM"}, "[4]": {"target": "Dual specificity protein kinase CLK3 (Homo sapiens) (UniProt P49761)", "sequence (P49761 whole entry, looked up)": "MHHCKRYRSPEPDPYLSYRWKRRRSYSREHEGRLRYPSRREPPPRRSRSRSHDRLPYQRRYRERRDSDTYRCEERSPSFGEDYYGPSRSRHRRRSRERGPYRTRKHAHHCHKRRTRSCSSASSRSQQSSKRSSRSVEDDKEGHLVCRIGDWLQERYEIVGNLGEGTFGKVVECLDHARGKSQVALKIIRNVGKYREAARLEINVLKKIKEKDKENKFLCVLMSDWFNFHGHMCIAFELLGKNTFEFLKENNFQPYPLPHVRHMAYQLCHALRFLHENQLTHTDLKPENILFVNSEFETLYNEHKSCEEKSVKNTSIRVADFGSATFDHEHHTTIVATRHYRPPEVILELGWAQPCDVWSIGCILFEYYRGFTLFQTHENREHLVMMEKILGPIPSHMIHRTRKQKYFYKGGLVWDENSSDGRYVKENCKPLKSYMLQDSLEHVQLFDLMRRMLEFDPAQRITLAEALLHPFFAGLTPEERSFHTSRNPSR", "conditions": "at 1 µM"}, "[5]": {"target": "Dual specificity protein kinase CLK3 (Homo sapiens) (UniProt P49761)", "conditions": "at 10 µM"}, "[6]": {"target": "Dual specificity protein kinase CLK2 (Homo sapiens) (UniProt P49760)", "conditions": "at 1 µM"}, "[7]": {"target": "Tyrosine-protein kinase CSK (Homo sapiens) (UniProt P41240)", "sequence (P41240 2-450 limits assumed)": "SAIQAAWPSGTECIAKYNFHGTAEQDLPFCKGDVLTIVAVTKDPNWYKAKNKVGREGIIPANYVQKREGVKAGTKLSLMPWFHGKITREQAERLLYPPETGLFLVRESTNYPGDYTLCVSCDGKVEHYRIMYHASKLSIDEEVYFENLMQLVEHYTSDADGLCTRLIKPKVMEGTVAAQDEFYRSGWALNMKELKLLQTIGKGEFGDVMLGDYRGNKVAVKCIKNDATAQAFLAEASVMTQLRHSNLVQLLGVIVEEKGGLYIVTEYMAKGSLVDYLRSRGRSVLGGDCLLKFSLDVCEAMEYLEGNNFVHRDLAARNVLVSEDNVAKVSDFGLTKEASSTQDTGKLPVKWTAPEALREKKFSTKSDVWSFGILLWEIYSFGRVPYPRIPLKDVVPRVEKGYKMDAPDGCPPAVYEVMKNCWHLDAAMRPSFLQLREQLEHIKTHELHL", "conditions": "at 1 µM"}, "[8]": {"target": "Tyrosine-protein kinase CSK (Homo sapiens) (UniProt P41240)", "conditions": "at 10 µM"}, "[9]": {"target": "Casein kinase II (Homo sapiens) (UniProt P67870+P68400+P19784)", "sequence (P19784 whole entry, looked up)": "as the sequence (P19784 whole entry, looked up) above", "sequence (P67870 whole entry, looked up)": "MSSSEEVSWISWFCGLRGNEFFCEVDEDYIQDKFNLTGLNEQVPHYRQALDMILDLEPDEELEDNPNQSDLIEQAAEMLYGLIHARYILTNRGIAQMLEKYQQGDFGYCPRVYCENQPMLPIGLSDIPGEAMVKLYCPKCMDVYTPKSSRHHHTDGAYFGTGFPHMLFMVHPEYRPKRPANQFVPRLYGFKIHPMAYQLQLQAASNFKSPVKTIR", "sequence (P68400 whole entry, looked up)": "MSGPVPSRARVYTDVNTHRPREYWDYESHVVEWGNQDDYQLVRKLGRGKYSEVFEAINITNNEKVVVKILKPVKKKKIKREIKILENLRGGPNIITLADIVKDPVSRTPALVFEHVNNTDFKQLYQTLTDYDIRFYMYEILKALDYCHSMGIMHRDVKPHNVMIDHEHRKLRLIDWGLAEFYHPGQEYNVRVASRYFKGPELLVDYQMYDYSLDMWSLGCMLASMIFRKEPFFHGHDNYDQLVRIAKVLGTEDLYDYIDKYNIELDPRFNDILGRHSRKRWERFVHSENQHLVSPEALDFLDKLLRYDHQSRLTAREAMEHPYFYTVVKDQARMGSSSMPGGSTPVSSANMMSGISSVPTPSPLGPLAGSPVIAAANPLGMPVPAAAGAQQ", "conditions": "at 10 µM"}},
  "data": [
    {"smiles": "N#C/C(=C\\c1ccc(O)c(O)c1)C(=O)NCc1ccccc1", "values": [
      {"measurement": "residual activity", "setting": "[1]", "value": 129, "unit": "%"},
      {"measurement": "residual activity", "setting": "[2]", "value": 100, "unit": "%"},
      {"measurement": "residual activity", "setting": "[3]", "value": 80, "unit": "%"},
      {"measurement": "residual activity", "setting": "[4]", "value": 82, "unit": "%"}
    ]},
    {"smiles": "O=S(=O)(c1cccc2cnccc12)N1CCCNCC1", "values": [
      {"measurement": "residual activity", "setting": "[5]", "value": 81, "unit": "%"}
    ]},
    {"smiles": "COc1ccc(CNC(=O)Nc2ncc([N+](=O)[O-])s2)cc1", "values": [
      {"measurement": "residual activity", "setting": "[6]", "value": 102, "unit": "%"},
      {"measurement": "residual activity", "setting": "[3]", "value": 105, "unit": "%"},
      {"measurement": "residual activity", "setting": "[7]", "value": 81, "unit": "%"},
      {"measurement": "residual activity", "setting": "[8]", "value": 74, "unit": "%"}
    ]},
    {"smiles": "CCN(CC)CCNC(=O)c1c(C)[nH]c(/C=C2\\C(=O)Nc3ccc(Cl)cc32)c1C", "values": [
      {"measurement": "residual activity", "setting": "[2]", "value": 47, "unit": "%"},
      {"measurement": "residual activity", "setting": "[6]", "value": 9, "unit": "%"},
      {"measurement": "residual activity", "setting": "[3]", "value": 1, "unit": "%"},
      {"measurement": "residual activity", "setting": "[4]", "value": 77, "unit": "%"},
      {"measurement": "residual activity", "setting": "[5]", "value": 4, "unit": "%"}
    ]},
    {"smiles": "COc1cc2nccc(Oc3ccc(NC(=O)Nc4cc(C)on4)c(Cl)c3)c2cc1OC", "values": [
      {"measurement": "residual activity", "setting": "[3]", "value": 99, "unit": "%"},
      {"measurement": "residual activity", "setting": "[4]", "value": 80, "unit": "%"},
      {"measurement": "residual activity", "setting": "[5]", "value": 4, "unit": "%"},
      {"measurement": "residual activity", "setting": "[7]", "value": 72, "unit": "%"},
      {"measurement": "residual activity", "setting": "[8]", "value": 35, "unit": "%"}
    ]},
    {"smiles": "COc1ccc2c(c1)c(C1=C(c3c[nH]c4ccccc34)C(=O)NC1=O)cn2CCCN(C)C", "values": [
      {"measurement": "residual activity", "setting": "[9]", "value": 111, "unit": "%"},
      {"measurement": "residual activity", "setting": "[6]", "value": 14, "unit": "%"},
      {"measurement": "residual activity", "setting": "[3]", "value": 2, "unit": "%"},
      {"measurement": "residual activity", "setting": "[4]", "value": 59, "unit": "%"},
      {"measurement": "residual activity", "setting": "[5]", "value": 45, "unit": "%"}
    ]}
  ]
}
